The values that follow come from the supplement of paper PMC6555819.

What all share (assay): PBM binding z-score (relative to random genomic background probes); higher = stronger binding; sequences stand for … in GC…GCGATTGACAGCGTAGAATGAAGG
The test system of assay [1] is FXR:RXRa (NR concentration 270 nM, RXRa partner concentration 90 nM). In a few lines: (§1)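 Random background probes are the reference for binding z-scores. These scores derive from regression-normalized fluorescence on custom Agilent 4×180K protein-binding microarrays incubated 1 h with ligand-free nuclear receptor dimers. Binding was detected with antibodies against each partner (one per run).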

In assay [2] the test system is LXRa:RXRa (NR concentration 270 nM, RXRa partner concentration 90 nM). In short, it runs like this:
as §1

Assay [3] deals with LXRa homodimer (NR concentration 270 nM). In a few lines: as §1
In assay [4] the test system is LXRb:RXRa (NR concentration 270 nM, RXRa partner concentration 90 nM). In a few lines: as §1
In assay [5] the test system is LXRb homodimer (NR concentration 270 nM). In short, it runs like this:
as §1

Assay [6] relates to PPARa:RXRa (NR concentration 270 nM, RXRa partner concentration 90 nM). In short, it runs like this:
as §1

The test system of assay [7] is PPARg:RXRa (NR concentration 180 nM, RXRa partner concentration 90 nM). In a few lines:
as §1

In assay [8] the test system is PPARg:RXRa 270nM:90nM, anti-RXR (NR concentration 270 nM, RXRa partner concentration 90 nM). In a few lines: as §1
In assay [9] the test system is PPARg:RXRa 30nM:10nM, anti-RXR (NR concentration 30 nM, RXRa partner concentration 10 nM). In a few lines:
as §1

Assay [10] has as its system PPARg:RXRa 90nM:30nM, anti-RXR (NR concentration 90 nM, RXRa partner concentration 30 nM). In a few lines: as §1
Assay [11] deals with PPARg:RXRa DBDmut IVT, anti-RXR (DBD mutation: RXRa K156A/R161A, NR concentration 270 nM, RXRa partner concentration 90 nM). In short, it runs like this: as §1
Assay [12] concerns PPARg:RXRa IVT, anti-PPARg (NR concentration 270 nM, RXRa partner concentration 90 nM). In short, it runs like this:
as §1

Assay [13] relates to PPARg DBDmut:RXRa IVT, anti-PPARg (DBD mutation: PPARg1 K132A/R137A, NR concentration 270 nM, RXRa partner concentration 90 nM). In short, it runs like this: as §1
Assay [14] has as its system PPARg DBDmut IVT, anti-PPARg (DBD mutation: PPARg1 K132A/R137A, NR concentration 270 nM). In a few lines:
as §1

Assay [15] has as its system PPARg homodimer (NR concentration 180 nM). In a few lines: as §1
Assay [16] has as its system PXR:RXRa (NR concentration 270 nM, RXRa partner concentration 90 nM). In a few lines:
as §1

The test system of assay [17] is PXR homodimer (NR concentration 270 nM). In a few lines:
as §1

The test system of assay [18] is RARa:RXR (NR concentration 270 nM, RXRa partner concentration 90 nM). In a few lines:
as §1

Assay [19] concerns RARa homodimer (NR concentration 270 nM). In a few lines:
as §1

For assay [20], the system named is RARb:RXRa (NR concentration 270 nM, RXRa partner concentration 90 nM). In a few lines:
as §1

For the sequence GTACCAAAGTGAATAGGTCGTTGATGAGTAGGCG, the PBM binding z-score in assay [1] is -0.437; in [2], -0.179; in assay [3] it was 0.178; in assay [4] it was -0.156; in [5] it was -0.573; in assay [6], 0.468. For the same sequence, the PBM binding z-score is 0.56 in assay [7]; 0.234 in assay [8]; 0.0456 in [9]; -0.0827 in [10]; -0.402 in assay [11]; -0.0847 in [12]. For the same sequence, the PBM binding z-score in assay [13] was 0.259; in assay [14], -0.53; in [15], 0.312; in assay [16] it was -0.00367; in [17], -0.196; in assay [18] it was 0.176. Besides, the PBM binding z-score in assay [19] was found to be 0.281; in [20] it was 0.279.

For ACAGACACGTGAGTGAAGGTAACTCAGCTGGACG, the PBM binding z-score in [1] is -0.234; in assay [2] it was -0.154; in assay [3] it was -0.292; in [4], -0.456; in assay [5] it was -0.355; in assay [6], -0.342. Also, the PBM binding z-score was 0.663 in assay [7]; -0.357 in assay [8]; -0.193 in assay [9]; -0.63 in assay [10]; -0.453 in assay [11]; -0.172 in assay [12]. Further, the PBM binding z-score was -0.0263 in [13]; 0.112 in assay [14]; -0.539 in [15]; -0.408 in [16]; -0.777 in [17]; -0.0459 in assay [18]. Also, the PBM binding z-score in [19] was -0.522; in [20], -0.255.

Take ATTCAAAGTTCAGGACGAGGTAACGTAAAGCACG: the PBM binding z-score in assay [1] worked out at 4.14; in assay [2], 4.12; in assay [3] it was 1.92; in assay [4], 2.22; in [5], 1.06; in assay [6], 3.21. The PBM binding z-score was 2.19 in [7]; 2.41 in [8]; 1.01 in assay [9]; 1.54 in assay [10]; -0.268 in assay [11]; 1.33 in assay [12]. Also, the PBM binding z-score in assay [13] stood at 1.03; in assay [14], 0.76; in assay [15], 1.93; in [16] it was 2.95; in assay [17] it was 1.44; in assay [18], 3.01. Further, the PBM binding z-score in [19] was determined as 0.385; in assay [20], 4.19.

On to CAGGCTAGGTCAGGGCCAGTATAGGAGGAACGTT, for which the PBM binding z-score was 1.56 in assay [1]; 0.779 in [2]; -0.274 in assay [3]; 0.278 in assay [4]; -0.895 in [5]; 2.06 in assay [6]. Moreover, the PBM binding z-score in assay [7] is 1.39; in assay [8], 1.07; in assay [9], -0.194; in assay [10], 0.297; in assay [11], 1.77; in assay [12], 2.27. Besides, the PBM binding z-score in assay [13] was -0.979; in [14], -1.24; in [15], 0.901; in assay [16], 0.235; in assay [17], -0.157; in assay [18], 0.946. Further, the figures for the PBM binding z-score in assay [19] and in assay [20] were 0.278 and 3.6, respectively.

In the case of TATACAGGGTCAAAGGCCAGAGTTCGAATGTCGA, the PBM binding z-score in assay [1] is 7.08; in assay [2], 6.38; in assay [3], 3.94; in assay [4], 4.81; in assay [5] it was 2.5; in assay [6], 6.15. In addition, the PBM binding z-score is 8.48 in assay [7]; 7.27 in assay [8]; 5.54 in assay [9]; 7.17 in assay [10]; 2.55 in assay [11]; 4.54 in [12]. Also, the PBM binding z-score in assay [13] amounted to 1.63; in assay [14] it was 2; in [15], 3.99; in assay [16], 5.44; in assay [17], 2.54; in [18], 6.63. For the same sequence, the PBM binding z-score in [19] stood at 1.14; in assay [20], 4.53.

For the sequence CCGTCTGGGGCATAAGGTTACCATAAGCCAGCCC, the PBM binding z-score in assay [1] was 0.562; in assay [2] it was 2.1; in [3] it was -0.402; in assay [4] it was 0.847; in assay [5], -1.32; in assay [6], 1.78. Also, the PBM binding z-score in [7] worked out at 1.29; in [8], 2.07; in [9] it was 0.233; in assay [10], 1.54; in assay [11], 1.52; in [12], 1.84. For the same sequence, the PBM binding z-score in [13] was -1.52; in [14], -1.72; in [15], 0.475; in assay [16], 0.566; in assay [17], -0.335; in assay [18], 1.39. The figures for the PBM binding z-score in assay [19] and in assay [20] were -0.41 and 1.84, respectively.

In the case of TCTAGCAGGCCTGAGGGTCACTCAAGAGGTACGG, the PBM binding z-score was 1.03 in [1]; 1.18 in [2]; -0.547 in [3]; 1.32 in assay [4]; -1.24 in assay [5]; 2.38 in assay [6]. The PBM binding z-score is 0.588 in [7]; 1.57 in assay [8]; 1.62 in assay [9]; 1.44 in assay [10]; 0.475 in assay [11]; -0.212 in [12]. The PBM binding z-score in assay [13] is -2.08; in assay [14], -1.13; in [15], 0.706; in assay [16], 1.92; in assay [17] it was -0.465; in assay [18], 2.85. For the same sequence, the PBM binding z-score is -0.571 in [19] and 2.12 in assay [20].
